Results: PubChem BioAssay (Tox21)
Where “and” joins values, the source holds several entries; their conditions need not be identical. Identical values can stand only once. Results filed as inconclusive are left out. A call without a number means that no potency is given here. A structure can be active in one record and inactive in another. Calls of active or inactive are those of the source. Unless noted, calls come from the whole dose curve; as a rule, active = well fitted curve in the direction sought with a large enough effect in the repeat runs; inconclusive = weak or mixed curves; inactive = no such curve, though single readings can be large; an effect the other way counts as inactive or inconclusive.

Tests used:
[1] = qHTS assay to identify small molecule agonists of the estrogen receptor alpha (ER-alpha) signaling pathway in the presence of an antagonist - cell viability counter screen (AID 1259386);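 note: cells exposed to compounds for 22 h at 37 °C before the viability read; nearly all actives have a fitted effect of over 30% in size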; note: potency is the fitted concentration of half-maximal effect
Summary of the method: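 Cells are starved of estrogens for 5 days in charcoal-stripped serum, seeded for 24hr and co-treated with ICI-182,780 (10.0nM final) and test compounds. After 22hr at 37C, viability is read as CellTiter-Fluor fluorescence.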

[2] = molecular target: Progesterone receptor (Homo sapiens) (UniProt P06401); test: qHTS assay to identify small molecule agonists of the progesterone receptor (PR) signaling pathway (AID 1346784; calls by dose curve; note: nearly all actives have a fitted effect of over 30% in size; note: potency is the fitted concentration of half-maximal effect)
Summary of the method: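 Seed PR-UAS-bla HEK 293T cells (2% charcoal-stripped FBS), incubate 6 hr at 37C; add compounds in DMSO, 16 hr at 37C; add LiveBLAzer B/G substrate, 2 hr RT; read fluorescence intensity.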

[3] = molecular target: Progesterone receptor (Homo sapiens) (UniProt P06401); test: qHTS assay to identify small molecule antagonists of the progesterone receptor (PR) signaling pathway (AID 1346795; active = well fitted inhibition curve with a large enough effect in the signal ratio in the repeat runs, not every such curve was filed as active; the % refers to the signal ratio; note: potency is the fitted concentration of half-maximal effect)
Summary of the method: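 Screening used a GripTite HEK293T line with PR-responsive UAS-beta-lactamase. Cells were challenged with compound in the presence of 1 nM R5020 final for 16 hr at 37C; B/G FRET substrate, 2 hr room temperature, fluorescence.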

[4] = qHTS assay to identify small molecule antagonists of the progesterone receptor (PR) signaling pathway - cell viability counter screen (AID 1346798); note: nearly all actives have a fitted effect of over 50% in size; note: potency is the fitted concentration of half-maximal effect
Summary of the method: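 Measures cytotoxicity in parallel with the PR antagonist reporter read: HEK293T PR-UAS-bla cells get compound and R5020 for 16 hr, and remaining viable cells are quantified by CellTiter-Glo luminescence.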

[5] = qHTS assay to identify small molecule agonists of the progesterone receptor (PR) signaling pathway - cell viability counter screen (AID 1346799; calls by dose curve; note: nearly all actives have a fitted effect of over 45% in size; note: potency is the fitted concentration of half-maximal effect)
Summary of the method: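 Using the same plates as the PR reporter screen, HEK293T PR-UAS-bla cells received compounds for 16 hr at 37C and were then lysed with CellTiter-Glo; luminescence was read 30 min later at room temperature.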

[6] = qHTS assay to identify small molecule antagonists of the TGF-beta/Smad signaling pathway - cell viability counter screen (AID 1346824); note: nearly all actives have a fitted effect of over 50% in size
Summary of the method: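 SBE-bla HEK 293T cells were plated overnight at 37 C, then given compounds in DMSO plus TGF-beta1 (added as 0.25 ng/mL solution) for 5 hr. After the bla read, CellTiter-Glo was added to the same wells and luminescence read after 30 min at room temperature.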

[7] = qHTS assay to identify small molecule agonists of the TGF-beta/Smad signaling pathway - cell viability counter screen (AID 1346829); note: nearly all actives have a fitted effect of over 45% in size; note: potency is the fitted concentration of half-maximal effect
Summary of the method: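 SBE-bla HEK 293T cells plated overnight, compound exposure 5 hr at 37 C. Viability read in the same wells by CellTiter-Glo luminescence after 30 min at room temperature, following the beta-lactamase read.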

[8] = qHTS assay to identify small molecule agonists of the TGF-beta/Smad signaling pathway (AID 1346859; active = well fitted activation curve with a large enough effect in the signal ratio in the repeat runs, not every such curve was filed as active; the % refers to the signal ratio; note: series mostly up to about 77 µM)
Summary of the method: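 Beta-lactamase reporter activity downstream of Smad binding elements was measured in stably transfected HEK 293T cells; compounds were incubated for 5 hr, substrate for 2 hr at room temperature.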

[9] = molecular target: Thyrotropin-releasing hormone receptor (Homo sapiens) (UniProt P34981); test: qHTS assay to identify small molecule antagonists of the thyrotropin-releasing hormone receptor (TRHR) signaling pathway (AID 1346877; active = well fitted inhibition curve with a large enough effect in the repeat runs, not every such curve was filed as active; note: series mostly up to about 51 µM)
Summary of the method: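 Cells (TRHR-HEK293) are plated and kept 18 h at 37 °C/5% CO2. A calcium-sensitive dye is added for 2 h, compound follows for 5 min at room temperature, and TRH is then given at 1 nM final.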

[10] = molecular target: Thyrotropin-releasing hormone receptor (Homo sapiens) (UniProt P34981); test: qHTS assay to identify small molecule agonists of the thyrotropin-releasing hormone receptor (TRHR) signaling pathway (AID 1346891; calls by dose curve;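 note: HEK293 cells expressing TRHR with calcium dye readout; series mostly up to about 58 µM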)
Summary of the method: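 Overnight-plated (18 h, 37 °C, 5% CO2) TRHR-Hek293 cells; 2 h calcium dye at 37 °C; compound in DMSO; 3-min kinetic fluorescence read.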

Progesterone receptor (Homo sapiens), sequence (P06401 whole entry, looked up): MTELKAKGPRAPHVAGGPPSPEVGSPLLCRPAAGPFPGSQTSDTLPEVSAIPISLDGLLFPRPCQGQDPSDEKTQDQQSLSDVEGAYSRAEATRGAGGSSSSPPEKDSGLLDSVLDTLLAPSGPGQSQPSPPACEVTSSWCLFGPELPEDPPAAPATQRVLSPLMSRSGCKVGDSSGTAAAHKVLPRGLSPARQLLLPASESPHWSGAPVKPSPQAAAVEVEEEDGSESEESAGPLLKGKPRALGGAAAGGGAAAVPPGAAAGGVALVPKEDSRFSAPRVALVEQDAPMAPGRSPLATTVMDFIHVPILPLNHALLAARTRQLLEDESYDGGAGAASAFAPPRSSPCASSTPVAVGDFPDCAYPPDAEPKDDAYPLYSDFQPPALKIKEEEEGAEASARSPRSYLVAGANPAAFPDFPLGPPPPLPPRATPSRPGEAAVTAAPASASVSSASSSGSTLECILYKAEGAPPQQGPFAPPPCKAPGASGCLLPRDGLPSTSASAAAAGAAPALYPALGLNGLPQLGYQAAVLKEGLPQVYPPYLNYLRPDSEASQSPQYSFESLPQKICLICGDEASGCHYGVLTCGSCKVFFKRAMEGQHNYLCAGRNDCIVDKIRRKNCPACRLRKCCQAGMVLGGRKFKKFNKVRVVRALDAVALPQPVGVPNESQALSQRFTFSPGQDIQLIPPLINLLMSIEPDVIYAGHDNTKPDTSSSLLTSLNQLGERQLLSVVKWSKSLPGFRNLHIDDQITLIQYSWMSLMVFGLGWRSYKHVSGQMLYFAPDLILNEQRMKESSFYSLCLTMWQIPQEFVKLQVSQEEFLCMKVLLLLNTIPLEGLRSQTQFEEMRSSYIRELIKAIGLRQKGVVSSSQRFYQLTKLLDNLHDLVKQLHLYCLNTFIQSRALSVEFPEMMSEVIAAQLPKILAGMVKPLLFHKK
Thyrotropin-releasing hormone receptor (Homo sapiens), sequence (P34981 whole entry, looked up): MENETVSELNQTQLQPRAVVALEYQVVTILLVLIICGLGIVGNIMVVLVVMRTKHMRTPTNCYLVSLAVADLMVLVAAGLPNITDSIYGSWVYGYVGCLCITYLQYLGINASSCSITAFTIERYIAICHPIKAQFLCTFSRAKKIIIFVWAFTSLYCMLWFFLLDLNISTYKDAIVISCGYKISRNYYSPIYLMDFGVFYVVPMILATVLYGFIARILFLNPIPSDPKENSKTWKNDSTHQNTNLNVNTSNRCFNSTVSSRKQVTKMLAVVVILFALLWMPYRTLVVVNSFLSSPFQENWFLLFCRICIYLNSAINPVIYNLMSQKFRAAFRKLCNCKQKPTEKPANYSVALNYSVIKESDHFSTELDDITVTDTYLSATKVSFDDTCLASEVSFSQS

| Compound | Potency [1] | Potency [2] | Potency [3] | Potency [4] | Potency [5] | Potency [6] | Potency [7] | Potency [8] | Potency [9] | Potency [10] | outcome [6] |
| --- | --- | --- | --- | --- | --- | --- | --- | --- | --- | --- | --- |
| COc1ccc(N)cc1 | inactive | inactive | inactive | inactive | inactive | inactive | inactive | inactive |  |  |  |
| CCNc1nc(Cl)nc(NCC)n1 | inactive | inactive | inactive | inactive | inactive | inactive | inactive |  | inactive | inactive |  |
| Nc1ccc(-c2ccc(N)cc2)cc1 | inactive | inactive | inactive | inactive | inactive | inactive | inactive |  | inactive | inactive |  |
| CCCCCCn1cc[n+](C)c1 | inactive | inactive | inactive |  | inactive | inactive | inactive |  |  |  |  |
| CCCCCCCCCCCCOS(=O)(=O)O | inactive | inactive | inactive |  | inactive and 27.3 µM (active) | inactive | inactive |  |  |  |  |
| CCCC[n+]1ccccc1C | inactive | inactive | inactive |  | inactive | inactive | inactive |  |  |  |  |
| O=[N+]([O-])c1ccccc1O | inactive | inactive | inactive | inactive | inactive | inactive | inactive |  | inactive | inactive |  |
| O=C(O)COc1ccc(Cl)cc1Cl | inactive | inactive | inactive |  | inactive | inactive | inactive | inactive |  |  |  |
| CC(Cl)(Cl)C(=O)O | inactive | inactive | inactive |  | inactive | inactive | inactive |  |  |  |  |
| CCCC[N+]1(C)CCCC1 | inactive | inactive | inactive |  | inactive | inactive | inactive |  |  |  |  |
| CC[N+]1(C)CCCC1 | inactive | 19.8 µM (active) and inactive | inactive |  | inactive | inactive | inactive |  |  |  |  |
| CC[N+](CC)(CC)CC | inactive | inactive | inactive |  | inactive | inactive | inactive |  |  |  |  |
| CCCCCCCCCCCCCC[P+](CCCCCC)(CCCCCC)CCCCCC | 9.73 µM (active) and 21.9 µM (active) and 6.85 µM (active) | inactive | inactive | 30.8 µM (active) |  |  | 15.6 µM (active) and 24.7 µM (active) and inactive |  |  |  |  |
| CCn1cc[n+](C)c1C | inactive | inactive | inactive |  | inactive | inactive | inactive |  |  |  |  |
| CCCC[N+]1(C)CCCCC1 | inactive | inactive | inactive | inactive | inactive | inactive | inactive | inactive |  |  |  |
| OCCOc1ccccc1 | inactive | inactive | inactive |  | inactive | inactive | inactive |  |  |  |  |

| Compound | Potency [1] | Potency [2] | Potency [3] | Potency [4] | Potency [5] | Potency [6] | Potency [7] | Potency [8] | Potency [9] | Potency [10] | outcome [6] |
| --- | --- | --- | --- | --- | --- | --- | --- | --- | --- | --- | --- |
| O=[N+]([O-])O | inactive | inactive | inactive | inactive | inactive | inactive | inactive |  |  |  | inactive |
| Oc1cccc2cccnc12 | inactive | inactive | 4.6 µM (active) and inactive |  | 770 nM (active) and inactive | inactive | inactive | inactive |  |  |  |
| CCC[N+]1(C)CCCCC1 | inactive | inactive | inactive |  | inactive | inactive | inactive | inactive |  |  |  |
| COc1ccccc1N | inactive | inactive | inactive | inactive | inactive | inactive | inactive | inactive | inactive | inactive |  |
| CCC[N+]1(C)CCCC1 | inactive | inactive | inactive |  | inactive | inactive | inactive |  |  |  |  |
| O=C(O)c1nc(Cl)ccc1Cl | inactive | inactive | inactive |  | inactive | inactive | inactive |  |  |  |  |
| Cc1cc(Cl)ccc1N | inactive | inactive | inactive | inactive | inactive | inactive | inactive | inactive | inactive | inactive |  |
| O=c1[nH]c(=O)n(Cl)c(=O)n1Cl | inactive | inactive | inactive | inactive | inactive | inactive | inactive |  | inactive | inactive |  |
| CC[n+]1ccccc1 | inactive and 42.9 µM (active) | inactive | inactive |  | inactive and 48.2 µM (active) | inactive | inactive |  |  |  |  |
| CCCCCCCCCCCC(=O)O | inactive | inactive | inactive | inactive | inactive | inactive | inactive | inactive |  |  |  |
| O=C(O)c1ccccc1O | inactive | inactive | inactive | inactive | inactive | inactive | inactive | inactive |  |  |  |
| O=P1(N(CCCl)CCCl)NCCCO1 (configuration not stated) | inactive | inactive | inactive | inactive | inactive | inactive | inactive | inactive | inactive | inactive |  |
| CCCCCCCCCCCCCCCCn1cc[n+](C)c1 | inactive and 55 µM (active) and 21.7 µM (active) | inactive | inactive and 21.7 µM (active) |  | inactive and 61.7 µM (active) and 30.7 µM (active) |  |  |  |  |  |  |
| C[N+](C)(C)Cc1ccccc1 | inactive | inactive | inactive | inactive | inactive | inactive | inactive |  |  |  |  |
| Cc1cc(-c2ccc(N)c(C)c2)ccc1N | inactive | inactive | 61.8 µM (active) and 48.4 µM (active) and 17.2 µM (active) |  | inactive | inactive | inactive |  |  |  |  |
| CCCCCC[n+]1ccccc1 | inactive | inactive | inactive |  | inactive | inactive | inactive |  |  |  |  |
